PubChem BioAssay AID1479 (National Center for Advancing Translational Sciences (NCATS), 2009)
Values joined by “and” are separate entries in the source; they are usually repeats but may differ in a detail not shown here. Identical values can stand only once. Out of some 280,000 compounds screened, about 820 (0.29%) were called active. About 1% were inconclusive and are not listed. The call rests on the fitted dose curve; in most records, active means well fitted curve in either direction with a large enough effect; inconclusive means small, poorly fitted or top-dose-only effect; inactive means flat fitted curve, though single readings scatter. The entries come from a sample that favours actives as a whole. Where a call stands in place of a potency, no number is given. Where a structure was tested more than once in an assay, its records may differ in their call.

Experiment: Total Fluorescence Counterscreen for Inhibitors of the Interaction of Thyroid Hormone Receptor and Steroid Receptor Coregulator 2
Conditions: TRb/SRC2 Texas Red total fluorescence interference; series mostly up to 106 µM
Source text: NIH Molecular Libraries Probe Production Network [MLPCN]
NIH Chemical Genomics Center [NCGC]
Assay Provider: R. Kip Guy, St. Jude Children's Research Hospital
Thyroid receptor (TR) regulates many homeostatic processes including basal metabolism, cardiovascular function, body weight, and lipid trafficking. TR modulators are potential therapeutics for obesity and hyperlipidemias but current thyroid analogs have undesirable side effects, particularly cardiac stimulation. To identify inhibitors that specifically prevent the interaction of TR with the steroid receptor […] 2 (SRC2), a fluorescence polarization assay was screened. This assay detects interaction of the ligand-binding domain of human TRb with a Texas Red labeled SRC2 peptide, corresponding to a 20 amino acid region of the nuclear receptor interaction domain (Arnold et al., 2006). Total fluorescence (555 nm excitation and 632 nm emission) was measured to identify potential fluorescent and light absorbing compounds. Such compounds may be artifacts that interfere with the fluorescence polarization assay.
Arnold, L. A.; Estebanez-Perpina, E.; Togashi, M.; Shelat, A.; Ocasio, C. A.; McReynolds, A. C.; Nguyen, P.; Baxter, J. D.; Fletterick, R. J.; Webb, P.; Guy, R. K. A high-throughput screening method to identify small molecule inhibitors of thyroid hormone receptor coactivator binding. Sci STKE 2006, p 13.
NCGC Assay Protocol Summary:
For screening, 5 uL/well 0.6 uM TRb and 20 nM SRC2 Texas Red in protein buffer (20mM Tris hydrochloride, 100mM NaCl, 10% glycerol, 1mM EDTA, 0.01% NP-40, 1mM DTT, 1uM T3 and 5% DMSO) was dispensed into black solid 1536-well plates (Grenier) using a solenoid-based dispenser. Following transfer of 23 nL compound or DMSO vehicle by a pin tool, the plates were centrifuged 15 s at 1000 RPM and incubated 5 hr at ambient temperature. The plates were read by an Envision (Perkin Elmer) to detect fluorescence polarization of SRC2 Texas Red (555 nm excitation and 632 nm emission). Data were normalized to unbound (all components except TRb) and bound SRC2 Texas Red controls. Total fluorescence (TF) was calculated as follows: TF = S + 2P where S and P are fluorescence readings in the parallel and perpendicular channels, respectively.
Keywords: NIH Roadmap, MLPCN, MLI, MLSMR, qHTS, NCGC, qHTS, thyroid hormone receptor, steroid receptor coactivator, fluorescence polarization
Potency means the concentration at half of the fitted maximal effect; tags describe the fitted curve by direction and shape or compound fluorescence and quenching.

| SMILES | Potency |
| --- | --- |
| Cc1cccc(Cc2c(C)nc3nc(SCc4ccccc4Cl)nn3c2C)c1 | inactive |
| CCc1cnc2c(c1SCC(=O)N1CCC(C)CC1)c(=O)n(C)c(=O)n2C | inactive |
| O=C(c1ccco1)n1nc(-c2ccc(Cl)cc2)nc1NCc1ccccc1 | inactive |
| Cc1ccc(S(=O)(=O)n2nc(-c3ccc(Cl)cc3)nc2NCc2ccccc2)cc1 | 1000 µM [quencher] (active) |
| COc1ccc(CNc2nc(-c3ccc(Cl)cc3)nn2S(=O)(=O)c2ccc(C)cc2)cc1 | inactive |
| Cc1ccccc1-c1nc2scc(CCNC(=O)C(=O)Nc3ccc(F)cc3F)n2n1 | inactive |
| O=C(Cn1c(=O)n(Cc2cccs2)c(=O)c2cccnc21)Nc1ccc(F)cc1 | inactive |
| O=C(Nc1ccon1)c1sc2ccccc2c1Cl | inactive |
| O=C(Nc1ccc(N2CCOCC2)cc1)c1ccc2c(c1)OCO2 | inactive |
| CCOc1ccc2nc(N3CCC(C(=O)Nc4cc(C)ccc4C)CC3)sc2c1 | inactive |
| COc1cc(OC)c(-n2c(C)cc(C=O)c2C)cc1Cl | inactive |
| CCOc1ccc2nc(C(=O)N3CCCC(C)C3)sc2c1 (stereo unspecified) | inactive |
| Cc1ccccc1OCCSc1nc2ccc(NC(=O)c3ccco3)cc2s1 | inactive |
| Cc1nn(-c2ccc(F)cc2)c(-n2cccc2)c1C(=O)N1CCN(c2ccccc2)CC1 | inactive |
| Cc1csc2nc(COC(=O)c3ccc(NC(=O)COc4ccccc4F)cc3)cc(=O)n12 | inactive |
| O=C(Nc1ccc(OC(F)(F)F)cc1)c1cc2c(=O)n3ccccc3nc2s1 | inactive |
| COCCNC(=O)Nc1ccc2nc(-c3ccco3)c(-c3ccco3)nc2c1 | 28.2 µM [quencher] (active) |
| COc1ccccc1CNC(=O)Cn1nc(C)c2nn(-c3ccc(Cl)cc3)c(C)c2c1=O | inactive |
| COC(=O)c1ccc(CSc2nncn2C)cc1 | inactive |
| Cc1c(NC(=O)C(C)(C)C)cccc1-c1nc2ccccc2s1 | inactive |
| CCS(=O)(=O)N1CCc2cc(C(=O)NCc3ccc(C)cc3)ccc21 | inactive |
| COCCOC(=O)c1sc(=S)n(CCOC)c1N | 50.1 µM [fluorescent] (active) |
| CCOC(=O)C1CCN(c2nc3c(S(=O)(=O)c4ccc(CC)cc4)nnn3c3ccc(Cl)cc23)CC1 | inactive |
| CCC(C(=O)NCc1ccc(OC)cc1)n1nc(C)n2c(cc3occc32)c1=O (stereo unspecified) | inactive |

| SMILES | Potency |
| --- | --- |
| O=c1cc(-c2ccc(O)c(O)c2)oc2cccc(O)c12 | inactive |
| Cc1cc2oc(=O)cc(CN3CCN(S(=O)(=O)c4cccs4)CC3)c2cc1C(C)C | 7.08 µM [quencher] (active) |
| Cc1ccccc1CNC(=O)CCc1cn(Cc2ccccc2C)c2ccccc12 | inactive |
| Cc1ccccc1C(=O)Nc1nnc(S(=O)(=O)N(C)c2ccc(Cl)cc2)s1 | 31.6 µM [quencher] (active) |
| c1ccc(CNc2ncnc3[nH]ncc23)cc1 | inactive |
| O=C(Oc1ccc([N+](=O)[O-])cc1)c1ccc(Cl)c(S(=O)(=O)N2CCCCC2)c1 | 0.316 µM [quencher] (active) |
| CC(C)CCCCCOC(=O)CS | inactive |
| Cc1ccc(C)c(Oc2c(C(F)(F)F)oc3c(CN4CCN(C)CC4)c(O)ccc3c2=O)c1 | inactive |
| CC(C)Sc1oc(-c2cccs2)nc1S(=O)(=O)c1ccc(Cl)cc1 | inactive |
| CC(Sc1oc(-c2ccco2)nc1S(=O)(=O)c1ccc(Br)cc1)c1ccccc1 (stereo unspecified) | inactive |
| COc1ccc(Cl)cc1NC(=O)CCn1c(=O)c2cccn2c2ccccc21 | inactive |
| O=C(CCn1c(=O)oc2ccccc21)Nc1ccon1 | inactive |
| COc1ccc(OC)c(NC(=O)CSC2=Nc3ccccc3C3=NC(CC(=O)NCc4ccc(F)cc4)C(=O)N23)c1 (stereo unspecified) | inactive |
| Cc1ccc(C)c(N2CCN(S(=O)(=O)c3ccc4c(c3)C(C(C)C)C(=O)N4)CC2)c1 (stereo unspecified) | inactive |
| CCCSc1ncc(Cl)c(C(=O)Nc2sc3c(c2C(=O)NCCOC)CCCC3)n1 | 0.1 µM [quencher] (active) |
| CCC(=O)N1N=C(c2ccc(OC)cc2)CC1c1cn(-c2ccccc2)nc1-c1cccs1 (stereo unspecified) | inactive |
| CN(C)S(=O)(=O)c1cccc(NC(=S)N/N=C/C(=O)c2ccccc2)c1 | 4.47 µM [quencher] (active) |
| Cc1cccc(C(C)C)c1NC(=O)C(NS(=O)(=O)c1cccc2nsnc12)c1ccccc1 (stereo unspecified) | inactive |
| COc1ccc(-c2c(C)nn3c(N4CCC(C(=O)N5CCCCC5)CC4)cc(C)nc23)cc1OC | inactive |
| Cc1c(-c2nc(-c3ccc4c(c3)OCO4)no2)nnn1-c1ccc(Br)cc1F | inactive |
| O=S(=O)(c1ccc(C2CCCCC2)cc1)N1CCN(c2ccc(Cl)c(Cl)c2)CC1 | inactive |
| CCOc1ccccc1CNC(=O)C1CCCN(S(=O)(=O)c2ccc3c(ccn3C)c2)C1 (stereo unspecified) | inactive |
| O=C(NCCc1ccccc1)c1ccc2c(c1)N(Cc1ccccc1)C(=O)c1ccccc1S2(=O)=O | inactive |
| C[Si](C)(C)N[Si](C)(C)C | inactive |

| SMILES | Potency |
| --- | --- |
| CC(C)(C)c1ccc(C(=O)NCC(c2ccc(Cl)cc2)N2CCOCC2)cc1 (stereo unspecified) | 10 µM [quencher] (active) |
| O=C(NCC(c1ccc(Cl)cc1)N1CCOCC1)c1ccccc1F (stereo unspecified) | inactive |
| CCOC(=O)c1ccc(NC(=O)CCS(=O)(=O)c2ccc(C)cc2)cc1 | inactive |
| CCOCCCNC(=O)c1c(NC(=O)Cc2coc3ccc(C)cc23)sc2c1CCC2 | 35.5 µM [quencher] (active) |
| Cn1c(=O)c2c(ncn2CC(=O)Nc2cccc(C(F)(F)F)c2)n(C)c1=O | inactive |
| CCOC(=O)c1ccc(NC(=O)CCS(=O)(=O)c2ccc3c(c2)oc(=O)n3C)cc1 | inactive |
| Cc1ccc(CN2CCCn3nc(C(=O)NCc4ccccc4Cl)cc3C2=O)cc1 | inactive |
| COC(=O)c1ccc(CSc2nncn2N)cc1 | inactive |
| Oc1c(Cl)cc(Cl)c(Cl)c1Cc1c(O)c(Cl)cc(Cl)c1Cl | inactive and 44.7 µM [quencher] (active) |
| Cc1cc(C)c(N)c(Cl)c1 | inactive |
| C=Cc1ccc(Cn2c(C(=O)O)c(CNC3CCCC3)c3ccc(C)cc32)cc1 | inactive |
| COc1ccc(-c2c(C)nn3c(N4CCC(C(=O)NCCC(C)C)CC4)cc(C)nc23)cc1OC | inactive |
| CCCC(=O)Nc1ccc(NC(=O)c2sc3ccccc3c2Cl)cc1 | 1.26 µM [quencher] (active) |
| COc1ccc(-c2cn(-c3ccc(OC)cc3)c(=S)[nH]2)cc1 | inactive |
| COc1ccc2c(c1)C(SCC(=O)NCc1ccccc1)CC(C)(C)O2 (stereo unspecified) | inactive |
| O=C(NCC(c1ccc2c(c1)OCO2)N1CCN(c2ccccc2)CC1)C(=O)Nc1ccccc1F (stereo unspecified) | inactive |
| COc1cc(OC)c(-n2cc(-c3ccc(Cl)cc3)[nH]c2=O)cc1Cl | 126 µM [quencher] (active) |
| CC(C)(C)OC(=O)N1CCC(c2c(C(=O)Nc3ccc4c(c3)OCO4)cnn2-c2ccccc2)CC1 | inactive |
| COc1ccc(CCNC(=O)c2cc3cccc4c3n2CC(C)S4)c(OC)c1OC (stereo unspecified) | inactive |
| CCN(C(=O)Cn1cc(S(=O)(=O)N2CCN(c3ccccc3F)CC2)c2ccccc2c1=O)c1ccc(C)c(C)c1 | inactive |
| CCCCn1cc(S(=O)(=O)c2ccc(OCC)cc2)c(=O)c2cc(OC)c(OC)cc21 | inactive |
| CCCC/C=C/CCCCO | inactive |
| O=C(NCCc1ccccc1)c1cnc2sc(N3CCCC3)nn2c1=O | inactive |
| Cc1cccc(-n2ccnc2SCC(=O)Nc2cccc3ccccc23)c1C | inactive |

| SMILES | Potency |
| --- | --- |
| CCN(CC)c1nn2c(=O)c(C(=O)NCCc3ccccc3)cnc2s1 | inactive |
| CCOc1cccc(C(=O)Nc2nnc(S(=O)(=O)N(C)c3ccc(C)cc3)s2)c1 | inactive |
| Cc1nc2nc(SCC(=O)NC3CCC(C)CC3)nn2c(C)c1Cc1ccccc1Cl (stereo unspecified) | inactive |
| COc1cc(OC)cc(C(=O)Nc2ccc3nc(Nc4cccc(C(F)(F)F)c4)cc(C)c3c2)c1 | inactive |
| CCOc1cc(NC(=S)NCc2ccco2)c(OCC)cc1NC(=O)c1ccco1 | inactive |
| O=C(Nc1ccc2c(c1)OCO2)c1ccc(N2C(=O)c3ccccc3C2=O)cc1 | 0.0079 µM [quencher] (active) |
| Cn1c(SCC(=O)N2CCCc3ccccc32)ncc(C(=O)Nc2ccc(F)cc2)c1=O | inactive |
| Cn1nnnc1SCCCNCc1ccc(Cl)cc1 | inactive |
| CCOc1ccc(CCNC(=O)C(CC)n2nc(C)n3c(cc4sccc43)c2=O)cc1OCC (stereo unspecified) | inactive |
| COC(=O)c1cc(NC(=O)c2sc3ccccc3c2Cl)cc(C(=O)OC)c1 | inactive |
| CC1(C)C(=O)N(Cl)C(=O)N1Cl | inactive |
| CCn1c(=O)c(=O)n(CC)c2cc(N3CCCCC3)c(NC(=O)c3ccc(Cl)cc3)cc21 | inactive |
| Cc1ccc(C(=O)Nc2cc3c(cc2N2CCCC2)n(C)c(=O)c(=O)n3C)cc1 | inactive |
| O=C(/C=C/Nc1ccccc1OC(F)(F)F)C(F)(F)F | inactive |
| COc1ccccc1NC(=O)CSc1oc(-c2ccco2)nc1S(=O)(=O)c1ccc(Br)cc1 | inactive |
| COc1cc(C(=O)NCC(c2ccc(Cl)cc2)N2CCOCC2)cc(OC)c1OC (stereo unspecified) | inactive |
| Cc1ccc(C)c2sc(NC(=O)c3ccc(S(=O)(=O)N4CCCC4)cc3)nc12 | inactive |
| Cc1ccc(NC(=O)c2ccc(CN3CC(=O)N4CCCCC4C3=O)cc2)c(Cl)c1 (stereo unspecified) | 70.8 µM [quencher] (active) |
| CCCCNC(=O)c1ccc2c(c1)NC(=O)C(C(C)C)N2 (stereo unspecified) | 0.0562 µM [quencher] (active) |
| CCOC(=O)c1ccc2c(c1)N(Cc1cccc(OC)c1)C(=O)c1ccccc1S2(=O)=O | inactive |
| CCCOc1ccc(N/C=C/C(=O)C(C)(C)C)cc1 | inactive |
| CCOc1ccccc1NC(=O)Cn1c(=O)n(-c2cccc(C)c2)c(=O)c2c1c1cc(OC)ccc1n2C | inactive |
| Oc1ccc(O)c2c(O)cccc12 | 28.2 µM [quencher] (active) |
| COc1cc(OC)cc(-c2nc3nc(C)c(CCC(=O)Nc4ccccc4)c(C)n3n2)c1 | inactive |
